LAP4-GFP MLPCN – modulators of LAP4-GFP expression in yeast, primary screen, S. cerevisiae, multiplex flow cytometry, MLPCN library; 320,000 compounds, 0.34% hits; 3 h; median GFP as percent of DMSO wells; GFP response vs DMSO, % at 10 µM;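 active = GFP response vs DMSO above a set limit, about the screen mean plus 3 SD, cut at about 150% in these data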
CIT2 TOR yeast – modulators of CIT2-GFP expression in yeast, primary screen, S. cerevisiae, GFP fusion, multiplex flow cytometry, MLPCN library; GFP response vs DMSO, % at 10 µM; S. cerevisiae CIT2-GFP strain, 3 h; 100 means same as DMSO wells; 320,000 compounds, 0.065% hits;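 active = GFP response relative to DMSO above a set limit, near the screen mean plus 3 SD, cut at about 150% in these data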;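 note: ratio of well median GFP fluorescence to mean of DMSO wells on the plate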
MEP2-GFP yeast – modulators of MEP2-GFP levels in yeast, primary screen, S. cerevisiae, multiplex flow cytometry, MLPCN library; AID 2016, 2009; 330,000 compounds, 0.51% hits; GFP response vs DMSO, % at 10 µM; S. cerevisiae MEP2-GFP strain, 3 h; 100% = DMSO control level;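 active = GFP response versus DMSO above a set limit, roughly screen mean plus 3 SD, cut at about 180% in these data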;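 note: median GFP fluorescence of the barcode-gated MEP2-GFP cells per well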
AGP1 TOR yeast – modulators of AGP1-GFP expression in yeast TOR pathway, primary screen, cell-based, multiplex flow cytometry, S. cerevisiae, MLPCN library; 3 h; GFP as percent of DMSO wells; GFP response vs DMSO, % at 10 µM; 320,000 compounds, 0.02% hits;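 active = GFP response relative to DMSO above a set limit, near screen average plus 3 SD, cut at about 150% in these data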;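 note: median GFP channel fluorescence of the gated AGP1 strain per well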
RPL19A TOR yeast – RPL19A-GFP expression modulators in yeast, primary screen, cell-based, S. cerevisiae, multiplex flow cytometry, MLPCN. S. cerevisiae RPL19A-GFP strain, 3 h; active compounds read low. percent response vs DMSO, % at 10 µM. 330,000 compounds, 0.3% hits;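 active = percent response vs DMSO below 50%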;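 note: median channel GFP fluorescence of the barcoded RPL19A-GFP strain; lower means less RPL19A-GFP as with rapamycin TOR inhibition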
LAP4 cherry2 – LAP4-GFP expression modulators in yeast, confirmation, cell-based, second cherry pick, flow cytometry. shares compounds with LAP4-GFP MLPCN. S. cerevisiae LAP4-GFP strain, 3 h. GFP response vs DMSO, % at 10 µM. 590 compounds, 20% hits. AID 2621, 2010;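 active = GFP signal as percent of the solvent control above about 150%, meaning raised reporter expression, limit read from the data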
MEP2-GFP pick2 – modulators of MEP2-GFP levels in yeast, confirmation, S. cerevisiae, flow cytometry GFP, second cherry picks | shares compounds with LAP4-GFP MLPCN | GFP response vs DMSO, % at 10 µM | S. cerevisiae MEP2-GFP strain, 3 h | AID 2622, 2010 | 590 compounds, 10% hits;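 active = GFP signal above 150% of the solvent control wells, that is a rise of more than half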;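 note: median channel GFP fluorescence of all gated yeast cells per well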
RPL19A-GFP pick2 – RPL19A-GFP modulators in TOR pathway yeast, confirmation, cell-based, S. cerevisiae, flow cytometry, second cherry pick | 590 compounds, 3% hits | S. cerevisiae RPL19A-GFP strain, 3 h; active compounds read low; 100% means same as DMSO wells | GFP response vs DMSO, % at 10 µM | shares compounds with LAP4-GFP MLPCN;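 active = under 65% GFP response relative to DMSO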;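 note: median GFP channel fluorescence per well over the all cells gate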
CIT2-GFP pick2 – modulators of CIT2-GFP expression in yeast, confirmation, flow cytometry, second cherry pick, single plex; shares compounds with LAP4-GFP MLPCN; S. cerevisiae CIT2-GFP strain, 3 h; DMSO control wells read 100%; GFP response vs DMSO, % at 10 µM; 590 compounds, 8% hits;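 active = GFP response vs DMSO above about 150%, limit read from the data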;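 note: median green fluorescence per well over all gated yeast cells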
AGP1-GFP pick2 – AGP1-GFP expression modulators, hit retest, confirmation, cell-based, flow cytometry, S. cerevisiae, cherry pick set 2; S. cerevisiae AGP1-GFP strain, 3 h; shares compounds with LAP4-GFP MLPCN; percent response vs DMSO, % at 10 µM; 590 tested, under 10 active;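 active = over 150 percent of DMSO response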;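 note: median GFP channel fluorescence over all cells without mother daughter split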
s288c autofluor – compound autofluorescence in yeast s288c, dose response, artefact control for yeast TOR pathway GFP screen, s288c strain. shares compounds with LAP4-GFP MLPCN. S. cerevisiae s288c, 520 nm autofluorescence, flow cytometry, 3 h; active compounds read high; zero means same as solvent-only cells. fluorescence change (kMESF span) at 33 µM. 610 tested, under 10 active. AID 2757, 2010;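 active = fluorescence span over the dose series, or activity score, above about 33, limit read from the data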
s288c autofl DR – autofluorescence of compounds in yeast s288c, dose response, artefact control for yeast TOR pathway GFP screen, primary hits, KU SAR, s288c parental. shares compounds with LAP4-GFP MLPCN. S. cerevisiae s288c parental, compound autofluorescence, flow cytometry, 3 h. fluorescence change (span) at 33 µM. 110 tested, under 10 active;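 active = fluorescence change span, or the activity score built from it, above 25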
TORC1 bypass – wild-type yeast growth inhibition sparing TORC1 bypass cells, mechanism study for yeast TOR pathway GFP screen, BY4741 wild type, TORC1 bypass strain. growth rating (0-3) at 30 µM. S. cerevisiae BY4741 spot growth rating, 48-72 h; active compounds read low. AID 504456, 2011. 120 tested, under 10 active. shares compounds with LAP4-GFP MLPCN;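 active = growth rating at most 1 for wild type yeast while the TORC1 bypass strain still grows fully, rated 3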
Hits are given with their value. Only some compounds are listed: those with a hit (about 0.93% of all), similar ones and a draw of the others.

For COc1ccc(NC(=O)COC(=O)CN2C(=O)C3CCCCC3C2=O)cc1OC (stereo unspecified) the results were LAP4-GFP MLPCN inactive, CIT2 TOR yeast inactive, MEP2-GFP yeast inactive, AGP1 TOR yeast inactive and RPL19A TOR yeast inactive.
CN1CCN(c2nc(-c3ccccc3)c3cc(Cl)ccc3n2)CC1 was read as LAP4-GFP MLPCN inactive, CIT2 TOR yeast inactive, MEP2-GFP yeast inactive, AGP1 TOR yeast inactive and RPL19A TOR yeast inactive.
CC(C)N(C(=O)CSc1nnc(Cc2ccc3c(c2)OCO3)n1C)C(C)C was read as LAP4-GFP MLPCN inactive, CIT2 TOR yeast inactive, MEP2-GFP yeast inactive, AGP1 TOR yeast inactive and RPL19A TOR yeast inactive.
`O=C(CN1C(=O)c2ccccc2S1(=O)=O)NCc1ccccc1Cl` gave LAP4-GFP MLPCN inactive, CIT2 TOR yeast inactive, MEP2-GFP yeast 299.0, AGP1 TOR yeast inactive, RPL19A TOR yeast inactive, LAP4 cherry2 inactive, MEP2-GFP pick2 inactive, RPL19A-GFP pick2 inactive, CIT2-GFP pick2 inactive and AGP1-GFP pick2 inactive.
Screening O=C(c1cccc(Cl)c1)N1CCC(N2CCC(C(=O)N3CCOCC3)CC2)CC1 returned LAP4-GFP MLPCN inactive, CIT2 TOR yeast inactive, MEP2-GFP yeast inactive, AGP1 TOR yeast inactive and RPL19A TOR yeast inactive.
`O=C(CC(=O)c1ccccc1)Nc1ccc(Cl)cc1` gave LAP4-GFP MLPCN inactive, CIT2 TOR yeast inactive, MEP2-GFP yeast inactive, AGP1 TOR yeast inactive, RPL19A TOR yeast inactive, LAP4 cherry2 inactive, MEP2-GFP pick2 inactive, RPL19A-GFP pick2 inactive, CIT2-GFP pick2 inactive and AGP1-GFP pick2 inactive.
CN=Cc1sc2ccccc2c1O was read as LAP4-GFP MLPCN inactive, CIT2 TOR yeast inactive, MEP2-GFP yeast inactive, AGP1 TOR yeast inactive and RPL19A TOR yeast inactive.
Screening Cc1oc2c(c1C(=O)O)C(=O)c1ccccc1C2=O returned LAP4-GFP MLPCN 156, CIT2 TOR yeast inactive, MEP2-GFP yeast inactive, AGP1 TOR yeast inactive, RPL19A TOR yeast inactive, LAP4 cherry2 inactive, MEP2-GFP pick2 inactive, RPL19A-GFP pick2 inactive, CIT2-GFP pick2 inactive and AGP1-GFP pick2 inactive.
Screening CC(=O)c1ccc(N2CCN(S(=O)(=O)c3ccc4c(c3)CC(C)N4C(=O)C3CC3)CC2)cc1 (stereo unspecified) returned LAP4-GFP MLPCN inactive, CIT2 TOR yeast inactive, MEP2-GFP yeast inactive, AGP1 TOR yeast inactive and RPL19A TOR yeast inactive.
Screening CCOc1ccc(N2C(=O)C(Cl)=C(Nc3ccccc3O)C2=O)cc1 returned LAP4-GFP MLPCN inactive, CIT2 TOR yeast inactive, MEP2-GFP yeast inactive, AGP1 TOR yeast inactive, RPL19A TOR yeast inactive and s288c autofluor inactive.
CCOC(=O)CSC1=NC(=O)/C(=C\c2ccc(Cl)cc2)S1 was read as LAP4-GFP MLPCN 184, CIT2 TOR yeast inactive, MEP2-GFP yeast inactive, AGP1 TOR yeast inactive, RPL19A TOR yeast inactive, s288c autofluor inactive, s288c autofl DR inactive and TORC1 bypass inactive.
Screening COc1ccccc1[C@@]1(C)ON(c2ccccc2C(F)(F)F)C1=O returned LAP4-GFP MLPCN 155, CIT2 TOR yeast inactive, MEP2-GFP yeast inactive, AGP1 TOR yeast inactive, RPL19A TOR yeast inactive, LAP4 cherry2 inactive, MEP2-GFP pick2 inactive, RPL19A-GFP pick2 inactive, CIT2-GFP pick2 inactive, AGP1-GFP pick2 inactive and s288c autofluor inactive.
COc1cc(OC)c(C(=O)OCC(=O)NC2CCCC2)cc1OC was read as LAP4-GFP MLPCN inactive, CIT2 TOR yeast inactive, MEP2-GFP yeast inactive, AGP1 TOR yeast inactive and RPL19A TOR yeast inactive.
Screening Cc1nc2ncnn2c(C)c1CCC(=O)NCc1ccccc1 returned LAP4-GFP MLPCN inactive, CIT2 TOR yeast inactive, MEP2-GFP yeast inactive, AGP1 TOR yeast inactive and RPL19A TOR yeast inactive.
Screening CCOC(=O)c1[nH]c(C)c(C(=O)NC(C)CC)c1C (stereo unspecified) returned LAP4-GFP MLPCN inactive, CIT2 TOR yeast inactive, MEP2-GFP yeast inactive, AGP1 TOR yeast inactive and RPL19A TOR yeast inactive.
O=C(O)c1cccc(-n2cccc2/C=C/[N+](=O)[O-])c1 was read as LAP4-GFP MLPCN 162.7, CIT2 TOR yeast inactive, MEP2-GFP yeast inactive, AGP1 TOR yeast inactive, RPL19A TOR yeast inactive, LAP4 cherry2 inactive, MEP2-GFP pick2 inactive, RPL19A-GFP pick2 inactive, CIT2-GFP pick2 inactive and AGP1-GFP pick2 inactive.
`COc1ccc(N2C(=O)C(Cl)=C(Nc3c(C)n(C)n(-c4ccccc4)c3=O)C2=O)cc1` gave LAP4-GFP MLPCN inactive, CIT2 TOR yeast inactive, MEP2-GFP yeast inactive, AGP1 TOR yeast inactive, RPL19A TOR yeast inactive and s288c autofluor inactive.
`O=S(=O)(Nc1ccc(N2CCOCC2)cc1)c1ccccc1` gave LAP4-GFP MLPCN inactive, CIT2 TOR yeast inactive, MEP2-GFP yeast inactive, AGP1 TOR yeast inactive and RPL19A TOR yeast inactive.
